Results with a measured potency or affinity are listed apart.
Assays:
Staphylococcus aureus = conditions: Concentration 32 ug.mL-1; ASSAY_TEST Inhibition of Bacterial Growth; detection method Absorption (OD600); MEDIA CAMHB; plate type 384well; NBS; CORNING #3640; time 18 hr
Escherichia coli = conditions: Concentration 32 ug.mL-1; ASSAY_TEST Inhibition of Bacterial Growth; detection method Absorption (OD600); MEDIA CAMHB; plate type 384well; NBS; CORNING #3640; time 18 hr

Compound	Inhibition (Staphylococcus aureus) [%]	Inhibition (Escherichia coli) [%]
CC(=NN)c1cc(/C(C)=N/N)cc(/C(C)=N/N)c1	18.93	9.06
CC(=O)c1cc(C(C)=O)cc(C(C)=O)c1	25.72	-14.66
c1ccc2nc3c4cccnc4c4ncccc4c3nc2c1	8.68	-14.57
COC(=O)c1ccc(S)cc1	8.34	-21.23

Reference: ChEMBL document CHEMBL4513140, “CO-ADD screening of Lancaster University (UK) compounds” (2021)
